Results on 18 compounds are retold here after PubChem BioAssay.

The nature of test [1]: circadian clock period modulators, cell-based, LOPAC library, luminescence reporter (AID 2774).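 Further: values are relative to mean of DMSO wells on each plate.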 To be noted: circadian reporter cells, at 7 µM, actives lie on both sides.
In test [2] the test system is Hepatitis C virus NS3 helicase. The experiment in a line: HCV NS3 helicase inhibitors, primary screen, biochemical, fluorescence polarization, LOPAC1280 library (AID 687035; in the data active means inhibition above about 37%). The note with it: Purified HCV NS3 helicase, Cy5-dT15 ssDNA binding fluorescence polarization; stronger effect = higher value; concentration not given here. (In fluorescence polarisation assays a small probe gives low polarisation when free and higher when bound to something large.)

Test [3] can be described thus: Cy5 fluorescence quenching or enhancement artefacts, artefact control for HCV NS3 helicase inhibitor project, biochemical, LOPAC1280 (AID 687037). The note with it: Cy5-DNA-NS3h complex fluorescence interference counterscreen. In general terms: The purpose of a counterscreen is to sort out artefacts and off-target activity.
Test [4] is described as follows: sensitizers of A549 cells to miR-34 induction, primary screen, imaging, A549 dox-inducible miR-34, nuclei and caspase counts (AID 1347080;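 active means compounds whose cell count with miR-34 switched on is under 0.7 times the count with it off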). To be noted: A549 miR-34 inducible, Hoechst nuclei count, 48 h.
A short description of test [5]: phospholipid biosynthesis inhibitors in animal cells, primary screen, cell-based, LOPAC library, screen 4 (AID 1347384). To be noted: phospholipid biosynthesis inhibition screen, at 10 µM.
Test [6] in a line: viability rescue of complex I mutant cybrids, primary screen, cell-based, galactose medium, ATP luminescence (AID 1645843;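 active means z-score of at least 1.8 in each of two replicates, scored against plate mean and spread of sample wells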;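 further: positive z means more ATP and so rescue of galactose-driven cybrid death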). To be noted: complex I mutant cybrid cells, 72 h, stronger effect = higher value.
The mark [7] stands for this setting: stronger effect = lower value, cell number ratio, induced over uninduced.
Where [8] appears, read: measured here: relative caspase fold change +Dox/-Dox.
The mark [9] stands for this setting: measured here: total cells with miR-34 induction, stronger effect = lower value.
Where [10] appears, read: measured here: total cells without miR-34 induction.

Activity calls are given as the source filed them. Unless noted, how the calls were made is not given here.

With `COc1ccccc1N1CCN(CCCNc2c(C)c(=O)n(C)c(=O)n2C)CC1`, the period change in test [1] was -0.1 h (inactive). Besides, in test [2], the inhibition – broadly, the change of the read-out against control, counted positive when it falls – was -5% (inactive). The fluorescence ratio (interference) in test [3] is 1 (inactive). Further, the fold change in test [4] (setting [7]) is 0.886 (inactive); in test [4] (setting [8]) it was 2.76. The cell count came to 8920 in test [4] (setting [9]) and 10100 in test [4] (setting [10]). Moreover, the call in test [5] was inactive. Moreover, the z-score in test [6] was 0.025 (inactive).

As for `N[C@@H](Cc1ccc(F)cc1)C(=O)O`, the period change in test [1] was -0.05 h (inactive). Moreover, in test [2], the inhibition is -1% (inactive). Further, in test [3], the fluorescence ratio (interference) is 1 (inactive). Further, the fold change in test [4] (setting [7]) is 1.04 (inactive); in test [4] (setting [8]) it was 0.805. Further, the cell count in test [4] (setting [9]) amounted to 9710; in test [4] (setting [10]) it was 9330. Moreover, the outcome in test [5] was inactive. Besides, the z-score in test [6] is 0.26 (inactive).

As to `O=C(c1cc(O)c(O)c([N+](=O)[O-])c1)c1ccccc1F`, the period change in test [1] was 0.055 h (inactive). In test [2], the inhibition is 5% (inactive). In test [3], the fluorescence ratio (interference) is 0.9 (inactive). For the same compound, the fold change is 1.18 (inactive) in test [4] (setting [7]) and 1.45 in test [4] (setting [8]). The cell count came out at 7010 in test [4] (setting [9]) and 5940 in test [4] (setting [10]). Moreover, in test [5], the call was inactive. Further, the z-score in test [6] was -0.165 (inactive).

On to `CC1=C(C(=O)O)N2C(=O)[C@@H](NC(=O)C(N)C3=CCC=CC3)[C@H]2SC1` (some centres not stated), for which the period change in test [1] is -0.045 h (inactive). In addition, in test [2], the inhibition is 0% (inactive). In addition, the fluorescence ratio (interference) in test [3] was 1 (inactive). Besides, the fold change in test [4] (setting [7]) was 1.02 (inactive); in test [4] (setting [8]), 1.79. Besides, the cell count in test [4] (setting [9]) came to 10500; in test [4] (setting [10]), 10300. Moreover, the compound was classed as inactive in test [5]. Also, the z-score in test [6] is -0.29 (inactive).

Regarding `COc1cccc2c1[C@@H]1CN(CCCCn3c(=O)[nH]c4c(sc5ncc(-c6ccccc6)nc54)c3=O)C[C@@H]1CO2`, in test [1], the period change was -0.035 h (inactive). In test [2], the inhibition was -5% (inactive). In test [3], the fluorescence ratio (interference) was 0.9 (inactive). Further, the fold change was 1.07 (inactive) in test [4] (setting [7]) and 1.42 in test [4] (setting [8]). Moreover, the cell count in test [4] (setting [9]) is 6250; in test [4] (setting [10]) it was 5860. Also, in test [5], the result was inactive. Further, the z-score in test [6] was -1.02 (inactive).

In the case of `CC(=O)[C@H]1CCC2C3CC=C4C[C@@H](OS(=O)(=O)O)CC[C@]4(C)C3CC[C@@]21C` (some centres not stated), in test [1], the period change was 0.02 h (inactive). The inhibition in test [2] is 1% (inactive). Further, in test [3], the fluorescence ratio (interference) is 1 (inactive). Besides, the fold change is 0.987 (inactive) in test [4] (setting [7]) and 1.53 in test [4] (setting [8]). Also, the cell count in test [4] (setting [9]) was 10100; in test [4] (setting [10]) it was 10300. Besides, the call in test [5] was inactive. Besides, in test [6], the z-score is 2.2 (active).

Consider `C=CC[C@H](N)C(=O)O`, for which the period change in test [1] was -0.185 h (inactive). The inhibition in test [2] was -3% (inactive). Also, the fluorescence ratio (interference) in test [3] was 1 (inactive). Moreover, the fold change is 0.944 (inactive) in test [4] (setting [7]) and 0.719 in test [4] (setting [8]). The results for the cell count in test [4] (setting [9]) and in test [4] (setting [10]) were 9830 and 10400, respectively. Besides, in test [5], the outcome was inactive. In addition, the z-score in test [6] is 0.62 (inactive).

Consider `Cc1cn([C@H]2C[C@@H](N=[N+]=[N-])[C@@H](CO)O2)c(=O)[nH]c1=O`, for which the period change in test [1] is 0.06 h (inactive). Further, the inhibition in test [2] was -1% (inactive). Besides, in test [3], the fluorescence ratio (interference) is 0.9 (inactive). For the same compound, the fold change is 1.13 (inactive) in test [4] (setting [7]) and 1.91 in test [4] (setting [8]). The cell count in test [4] (setting [9]) amounted to 8200; in test [4] (setting [10]) it was 7230. Besides, the compound was called inactive in test [5]. The z-score in test [6] is 0.445 (inactive).

As for `CCCCCCCCCC[Si](C)(C)CCC(=O)NC(Cc1ccc(C)cc1)c1ccccc1` (configuration not stated), the period change in test [1] was 0.12 h (inactive). Also, in test [2], the inhibition is -1% (inactive). Further, in test [3], the fluorescence ratio (interference) was 1 (inactive). The fold change is 1.02 (inactive) in test [4] (setting [7]) and 2.15 in test [4] (setting [8]). Also, the cell count turned out to be 10100 in test [4] (setting [9]) and 9990 in test [4] (setting [10]). Besides, in test [5], the call was inactive. The z-score in test [6] is -0.33 (inactive).

Regarding `NCC(O)C1CCCCCCC1` (configuration not stated), the period change in test [1] was -0.04 h (inactive). Besides, in test [2], the inhibition was -3% (inactive). The fluorescence ratio (interference) in test [3] was 1 (inactive). Moreover, the fold change in test [4] (setting [7]) is 0.963 (inactive); in test [4] (setting [8]) it was 1.08. For the same compound, the cell count in test [4] (setting [9]) was found to be 9960; in test [4] (setting [10]), 10300. Moreover, in test [5], the call was inactive. Moreover, in test [6], the z-score is 0.085 (inactive).

For `Nn1nnc2ccccc21`, in test [1], the period change is -0.155 h (inactive). For the same compound, in test [2], the inhibition is -1% (inactive). Moreover, the fluorescence ratio (interference) in test [3] was 1 (inactive). Also, the fold change was 1.06 (inactive) in test [4] (setting [7]) and 1.77 in test [4] (setting [8]). The cell count amounted to 10600 in test [4] (setting [9]) and 9990 in test [4] (setting [10]). The compound was classed as inactive in test [5]. Further, in test [6], the z-score is 0.305 (inactive).

For the compound `O=C1C2C=CC=CC2=NC(=S)N1CCN1CCC(=C(c2ccc(F)cc2)c2ccc(F)cc2)CC1` (configuration not stated), the period change in test [1] was -0.295 h (inactive). Also, the inhibition in test [2] is 1% (inactive). For the same compound, in test [3], the fluorescence ratio (interference) was 1 (inactive). The fold change is 0.996 (inactive) in test [4] (setting [7]) and 1.03 in test [4] (setting [8]). For the same compound, the results for the cell count in test [4] (setting [9]) and in test [4] (setting [10]) were 9730 and 9760, respectively. For the same compound, the result in test [5] was inactive. The z-score in test [6] was -0.96 (inactive).

Consider `Cn1ccnc1`, for which the period change in test [1] was 0.39 h (inactive). In addition, the inhibition in test [2] was -2% (inactive). Moreover, the fluorescence ratio (interference) in test [3] is 0.9 (inactive). Besides, the fold change in test [4] (setting [7]) was 1.1 (inactive); in test [4] (setting [8]) it was 0.769. Moreover, the cell count stood at 11100 in test [4] (setting [9]) and 10000 in test [4] (setting [10]). The compound was classed as inactive in test [5]. In addition, in test [6], the z-score was 0.675 (inactive).

In the case of `NC1(C(=O)O)CCCCC1`, in test [1], the period change was -0.115 h (inactive). The inhibition in test [2] is -2% (inactive). In addition, in test [3], the fluorescence ratio (interference) is 1 (inactive). Besides, the fold change in test [4] (setting [7]) was 0.983 (inactive); in test [4] (setting [8]), 2.37. The results for the cell count in test [4] (setting [9]) and in test [4] (setting [10]) were 10700 and 10900, respectively. Also, the outcome in test [5] was inactive. Also, in test [6], the z-score is 0.63 (inactive).

Regarding `C=CCn1c(=O)c2c(nc(-c3ccc(S(=O)(=O)O)cc3)n2C)n(C)c1=O`, in test [1], the period change is -0.155 h (inactive). The inhibition in test [2] is -3% (inactive). Also, the fluorescence ratio (interference) in test [3] is 1 (inactive). Further, the fold change was 1.02 (inactive) in test [4] (setting [7]) and 2.49 in test [4] (setting [8]). Moreover, the cell count in test [4] (setting [9]) was found to be 10300; in test [4] (setting [10]), 10100. Further, in test [5], the call was inactive. Besides, in test [6], the z-score is 0.335 (inactive).

Turning to `Cc1cccc(C)c1OCC(N)C(C)C` (configuration not stated), the period change in test [1] is -0.08 h (inactive). In addition, the inhibition in test [2] is -3% (inactive). Besides, the fluorescence ratio (interference) in test [3] was 1 (inactive). Also, the results for the fold change in test [4] (setting [7]) and in test [4] (setting [8]) were 1.09 (inactive) and 0.766, respectively. For the same compound, the results for the cell count in test [4] (setting [9]) and in test [4] (setting [10]) were 11200 and 10300, respectively. In addition, the call in test [5] was inactive. Also, the z-score in test [6] is -0.425 (inactive).

Turning to `CC1CN(S(=O)(=O)c2cccc3cnccc23)CCN1` (configuration not stated), in test [1], the period change is 0.475 h (inactive). Moreover, in test [2], the inhibition is -6% (inactive). In addition, in test [3], the fluorescence ratio (interference) is 0.9 (inactive). Further, the fold change was 1.09 (inactive) in test [4] (setting [7]) and 0.736 in test [4] (setting [8]). The cell count in test [4] (setting [9]) turned out to be 11600; in test [4] (setting [10]), 10600. Also, the call in test [5] was inactive. In test [6], the z-score was 0.18 (inactive).

Turning to `COc1cc(/C=C(\C#N)C(=O)c2ccc(O)c(O)c2)cc(I)c1O`, the period change in test [1] is 0.035 h (inactive). Besides, the inhibition in test [2] is 37% (active). The fluorescence ratio (interference) in test [3] is 0.9 (inactive). Moreover, the fold change was 0.957 (inactive) in test [4] (setting [7]) and 1.26 in test [4] (setting [8]). Moreover, the cell count is 9980 in test [4] (setting [9]) and 10400 in test [4] (setting [10]). For the same compound, the result in test [5] was inactive. Moreover, in test [6], the z-score is 0.8 (inactive).
